This is an account of results in ChEMBL document CHEMBL4513216, “Probing the Open Global Health Chemical Diversity Library for Multistage-Active Starting Points for Next-Generation Antimalarials” (ACS Infect Dis, 2020).

About 2,700 (4%) of roughly 68,000 compounds showed an effect of 50% or more. This is one part of a sample in which strong results are shown more often than they occur.

For this experiment, the system named is Plasmodium berghei. The experiment in a line: Screen against P. berghei liver stage (PbLuc), transformed with Luciferase, at 2uM. Type of experiment: functional, HepG2. Conditions: tested at 2 uM.
`CN(C)C[C@@H]1CN(C(=O)c2cc(F)ccc2F)C[C@@H]1CO`: the INHIBITION was -0.3%.

For `Cn1cnc(-c2ccc(F)cc2)c1NC(=O)CCNC(=O)C(C)(C)C`, the INHIBITION is listed as 37.66%. The value for `NCCc1cccc(CN2CCN(c3cccc(Cl)c3)C(=O)C2)c1` was 31.35%; that for `N#Cc1cccnc1N1CCCN(C(=O)CCc2nccs2)CC1` was -71.75%. Turning to `Cn1cnc(S(=O)(=O)N2CCO[C@H]3[C@@H](OCC4CC4)CC[C@@H]32)c1`, the INHIBITION is -6.83%. Turning to `Clc1ccccc1OC1CN(CC2CCOC2)C1` (centres undefined), the INHIBITION is recorded as -14.36%. The value for `CC(c1ccccn1)N(C)C(=O)NCCn1c(=O)oc2ccccc21` (centres undefined) was 40.4%; that for `O=C(Cc1ccsc1)N1CCC(Cn2cc(CCO)nn2)CC1` was 12.57%. As for `Cc1cc(C(=O)NCC(O)c2ccc(Cl)s2)c(C)o1` (centres undefined), the INHIBITION is reported as 57.75%. The value for `COCc1csc(NC(=O)NCc2ccccn2)n1` was -4.91%; that for `CCc1ccc(-c2cn3c(C(=O)NCC(C)C(=O)NC)csc3n2)cc1` (centres undefined) was 8.54%; that for `Cn1cccc1C(=O)N1CC2(CCN(C(=O)c3cccnc3)C2)C1` was 21.77%. For the compound `O=C(CN1CCC(c2cccc(F)c2)C1)NCc1ccco1` (centres undefined), the INHIBITION was determined as 51.21%. Take `COc1ccccc1CN1C[C@@H](F)[C@@H](OCc2nc3ccccc3[nH]2)C1`: the INHIBITION amounted to -6.21%. In the case of `CS(=O)(=O)N1C[C@@H]2C[C@H](C(=O)N3CCOCC3)[C@H](C1)O2`, the INHIBITION is listed as 54.01%. Regarding `CCCn1nc(C)c(CNC(=O)c2snnc2C)c1C`, the INHIBITION was found to be 32.26%. The value for `CCN(C)C[C@@H]1CN(S(=O)(=O)c2cccc(Cl)c2)C[C@@H]1CO` was 55.36%; that for `CC(C)c1nnc2n1CCN(C(=O)c1cccc(C(F)(F)F)c1)C2` was 15.31%; that for `N#Cc1ccc(N2CCCN(CC(=O)N3CCOCC3)CC2)cc1` was -45.9%.

With `CSc1ncc(CNC(C)c2cnn(-c3ccc(F)cc3F)c2C)cn1` (centres undefined), the INHIBITION turned out to be -20.35%. The value for `Cc1cc(CN2CCC(C3Nc4ccccc4S(=O)(=O)N3)CC2)oc1C` (centres undefined) was 22.81%; that for `CC(C)N(C)Cc1cncc2c1CCN(Cc1ccoc1)C2` was 1.81%.

With `CC(C)CN1CCc2[nH]cnc2C12CCN(C(=O)c1ccnn1C)CC2`, the INHIBITION is recorded as 29.19%.

For the compound `COCCC1COC2(CCN(C(=O)Cc3ccccc3)CC2)C1` (centres undefined), the INHIBITION is listed as -19.07%.

On to `Cc1ccc(N2CCC(c3cc(Cc4ccccc4)n[nH]3)CC2)nn1`, for which the INHIBITION is -45.89%. For the compound `O=C(Nc1ccccc1F)N1CCN(Cc2noc(C3CC3)n2)CC1`, the INHIBITION is listed as 11.1%.

For `O=C([C@@H]1CCO[C@@H]2CCN(CC3CC3)C[C@H]21)N1CCCC1`, the INHIBITION is on record as -16.33%. The value for `Cc1cc(CN2CCc3nc(C(C)C)nc(O)c3CC2)c(C)s1` was 23.7%; that for `Cc1nnc2n1CCN(CCOc1ccccc1)C2` was -55.52%; that for `CNS(=O)(=O)c1ccc(CNC(=O)C2CN(C)CCO2)cc1` (centres undefined) was 33.49%.

Regarding `Cc1ccc([C@@H]2CN(S(=O)(=O)N(C)C)C[C@H]2N(C)C)cc1`, the INHIBITION is given as 28.49%.

Consider `Cc1ccc(CNC(C)c2ccc(N3CCN(C)CC3)c(F)c2)o1` (centres undefined), for which the INHIBITION is 14.89%. The value for `OCCOc1cc(F)ccc1NCc1cccc(F)c1F` was -19.62%; that for `COc1ccccc1CC(=O)N1CCC(NCc2ccccn2)CC1` was 57.64%; that for `CCc1nnsc1C(=O)NCc1c(C)nn(CCOC)c1C` was 24.05%. Consider `CCN(CC)C(=O)c1ccc(Cl)c(NC(=O)c2cnc(C)cn2)c1`, for which the INHIBITION amounted to 20.71%. For the compound `CC(C)Oc1ncc(C(=O)N2CCC(N(C)C)CC2)cc1Cl`, the INHIBITION worked out at 55.36%. The value for `CC(=O)NC(Cc1c[nH]c2cc(F)ccc12)C(=O)Nc1nncs1` (centres undefined) was 59.94%.

For the compound `c1csc(CN2CCOCC3(CCN(C4CCOCC4)C3)C2)n1` (centres undefined), the INHIBITION is given as 2.71%.

As for `CC(=O)N1CCN(C(=O)C[C@@H]2C[C@@H](C(C)C)[C@H](CC#N)C=C2C)CC1`, the INHIBITION was 46.32%. In the case of `Cc1nc(CN2CCCC(c3nccs3)C2)cs1` (centres undefined), the INHIBITION is reported as -33.32%. The value for `CN(C)C(=O)CN1CCOCC2(CCN(CC3CCOC3)CC2)C1` (centres undefined) was 82.53%. The value for `CC(C)(C)C(O)CN1CCN(Cc2cccc(C#N)c2)CC1` (centres undefined) was -4.89%; that for `Cc1cn2c(n1)C(CNCc1ccc(C)s1)CCC2` (centres undefined) was -35.26%; that for `O=c1oc(-c2cccs2)nn1CC(O)c1ccccc1` (centres undefined) was 60.95%. Consider `CCN1CCN(C2CCN(Cc3noc(C4CC4)n3)CC2)C1=O`, for which the INHIBITION was 24.65%. The value for `Cc1cc(CN2CCc3nc(N4CCOCC4)nc(O)c3CC2)c(C)s1` was 22.84%; that for `CCc1ncncc1C(=O)NCCNS(=O)(=O)c1ccccc1` was 48.68%; that for `CCOCCN1CCN(CC(O)c2cc(Cl)ccc2Cl)CC1` (centres undefined) was 50.61%.
